Molecular target: PUM1 PUF domain R4-GPC (Homo sapiens, UniProt Q14671 828-1176, N971G;H972P;Q975C)
Assay: yeast three-hybrid, YBZ-1, SC-Leu-His + 0.5 mM 3-AT, 4 days
Conditions: tags: N-Gal4 AD-HA kept; label: inside an RPR1-promoter hybrid RNA with tandem MS2 sites; ssRNA
In short: (§1)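 The interaction score is the log change in variant frequency from input to selection. Scores were computed in log2 with a pseudocount of 1 for absent variants, using Illumina sequencing of PCR-amplified repeat regions. The input came from four days on SC-Leu and the selection from four days on SC-Leu-His + 0.5 mM 3-AT. The cells were strain YBZ-1 (LexA–MS2 coat fusion, HIS3 reporter) co-expressing Pumilio-1 PUF domain libraries and matching RNA elements from a centromeric plasmid.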

Row | Sequence | binding signal
1 | GGCUAGAACUAGUGGAUCCCCCGGCGCCCGGCGGCUCGAGCCCGGGUAAGUGUAAAUAGUCUGCAUGCCGCCGGGCGCCAUGCCUGCAGGUCGACUCUAGAAAACAUG | 4.57 log2 enrichment (interaction score)
2 | GGCUAGAACUAGUGGAUCCCCCGGCGCCCGGCGGCUCGAGCCCGGGUAAGUGUACAUAGUCUGCAUGCCGCCGGGCGCCAUGCCUGCAGGUCGACUCUAGAAAACAUG | 1.58 log2 enrichment (interaction score)
3 | GGCUAGAACUAGUGGAUCCCCCGGCGCCCGGCGGCUCGAGCCCGGGUAAGUGUAUAUAGUCUGCAUGCCGCCGGGCGCCAUGCCUGCAGGUCGACUCUAGAAAACAUG | 2.93 log2 enrichment (interaction score)

Molecular target: PUM1 PUF domain R3-FWS (Homo sapiens, UniProt Q14671 828-1176, C935F;R936W;Q939S)
Assay: as above
Conditions: tags: N-Gal4 AD-HA kept; label: inside an RPR1-promoter hybrid RNA with tandem MS2 sites; ssRNA
In short: as §1

Row | Sequence | binding signal
4 | GGCUAGAACUAGUGGAUCCCCCGGCGCCCGGCGGCUCGAGCCCGGGUAAGUGUAAUUAGUCUGCAUGCCGCCGGGCGCCAUGCCUGCAGGUCGACUCUAGAAAACAUG | 2.99 log2 enrichment (interaction score)
5 | GGCUAGAACUAGUGGAUCCCCCGGCGCCCGGCGGCUCGAGCCCGGGUAAGUGUAAAUAGUCUGCAUGCCGCCGGGCGCCAUGCCUGCAGGUCGACUCUAGAAAACAUG | 3.07 log2 enrichment (interaction score)
6 | GGCUAGAACUAGUGGAUCCCCCGGCGCCCGGCGGCUCGAGCCCGGGUAAGUGUAAGUAGUCUGCAUGCCGCCGGGCGCCAUGCCUGCAGGUCGACUCUAGAAAACAUG | 7.37 log2 enrichment (interaction score)

— publication PMC8384837, “Expanding the binding specificity for RNA recognition by a PUF domain”
